This passage reports Potency results from PubChem BioAssay (Tox21).

Test [1] can be described thus: Nuclear factor erythroid 2-related factor 2/antioxidant responsive element (Nrf2/ARE) small molecule agonists: qHTS cell viability counter screen in human keratinocytes (AID 1919968; active = well fitted curve in the direction sought with a large enough effect in the repeat runs; an effect the other way counts as inactive or inconclusive; also: nearly all actives have a fitted effect of over 55% in size). A digest of the protocol:
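Seed 1,500 KeratinoSens cells per well, then incubate 5 h at 37 C/5% CO2. Add compounds in DMSO and incubate 23 h. Add CellTiter-Fluor, wait 1 h and read fluorescence.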
A general note: qHTS replaces the single test concentration by a dilution series.

Test [2] can be described thus: Nuclear factor erythroid 2-related factor 2/antioxidant responsive element (Nrf2/ARE) small molecule agonists: luciferase reporter gene qHTS assay in human keratinocytes (AID 1919969; also: nearly all actives have a fitted effect of over 35% in size; also: potency is read from the fitted curve at half-maximal effect). (Reporter assays use an easily measured gene product as a stand-in for the process of interest.)
In test [3] the target is Gonadotropin-releasing hormone receptor (Homo sapiens) (UniProt P30968). Nature of the test: Human gonadotropin-releasing hormone receptor (GnRHR) small molecule agonists, calcium flux assay in GnRHR-HEK293 cells (AID 1920063). Also: nearly all actives have a fitted effect of over 35% in size. A digest of the protocol:
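Cells: HEK293 stably expressing human GnRHR. Steps: overnight (18 h) culture, 1 h calcium dye loading at 37 C, compound addition, kinetic fluorescence read at 480/540 nm. Each compound tested at 15 concentrations in triplicate.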

The target of test [4] is KiSS-1 receptor (Homo sapiens) (UniProt Q969F8). In words: Human kisspeptin (KISS1R) small molecule agonists, calcium flux assay in KISS1R-HEK293 cells (AID 1920064; active = well fitted curve in the direction sought with a large enough effect in the repeat runs; an effect the other way counts as inactive or inconclusive). A digest of the protocol: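 Cells plated and incubated 18 h; dye added, 1 h at 37 C; compounds in DMSO pinned in; signal read at 480/540 nm every second for 3 min. Each compound tested at 15 concentrations in triplicate.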
Chain of KiSS-1 receptor (Homo sapiens) (Q969F8 whole entry, looked up): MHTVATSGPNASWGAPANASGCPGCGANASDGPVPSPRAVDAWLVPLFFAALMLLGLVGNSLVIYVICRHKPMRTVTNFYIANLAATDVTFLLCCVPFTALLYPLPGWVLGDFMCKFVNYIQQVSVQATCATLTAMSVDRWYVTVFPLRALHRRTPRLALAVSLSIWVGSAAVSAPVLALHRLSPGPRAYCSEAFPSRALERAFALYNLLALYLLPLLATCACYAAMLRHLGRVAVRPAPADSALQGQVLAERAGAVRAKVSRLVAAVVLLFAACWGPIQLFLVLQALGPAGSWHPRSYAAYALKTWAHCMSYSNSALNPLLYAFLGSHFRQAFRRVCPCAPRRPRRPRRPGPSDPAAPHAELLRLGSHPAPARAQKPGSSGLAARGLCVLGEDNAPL
On the technique in general: Calcium assays in cells follow changes in intracellular calcium, usually with a dye or a luminescent sensor.

Test [5] is described as follows: G protein-coupled receptor (GPCR) small molecule agonists, calcium flux assay: HEK293 wild type cell line counter screen (AID 1920065). A digest of the protocol: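 Counter-screen of the Tox21 10K library for non-specific calcium release: dye-loaded cells received compounds in DMSO and were monitored by kinetic fluorescence (480/540 nm, 3 min). Fifteen concentrations, run in triplicate.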

Test [6] is described as follows: p53 small molecule agonists, cell-based qHTS assay with human liver microsomes (AID 1963577).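 Also: p53 response element beta-lactamase reporter cells with liver microsomes plus NADPH.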 The procedure, abridged: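 p53RE-bla cells; 5 h settle, 37 C/5% CO2; cpd + HLM 0.5 mg/mL + NADPH 0.5 mg/mL (final); 16 h 37 C; LiveBLAzer 2 h RT dark; fluorescence readout.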
Test [7] is described as follows: p53 small molecule agonists, cell-based qHTS assay with rat liver microsomes (AID 1963578). The procedure, abridged: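 Rat liver microsome activation: microsomes 0.5 mg/mL, NADPH 0.5 mg/mL final; p53RE-bla cells, 16 h 37 C; LiveBLAzer readout, 2 h RT dark.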
A short description of test [8]: p53 small molecule agonists, cell-based qHTS assay with human liver microsomes: qHTS cell viability counter screen (AID 1963579). Also: nearly all actives have a fitted effect of over 45% in size. The procedure, abridged: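 Luminescent CellTiter-Glo read-out, 30 min at room temperature, gauged cytotoxicity in p53RE-bla cells exposed 16 h at 37 C to DMSO-dissolved compounds with metabolic activation by human liver microsomes and NADPH, each 0.5 mg/mL final.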

Test [9] is described as follows: p53 small molecule agonists, cell-based qHTS assay with rat liver microsomes: qHTS cell viability counter screen (AID 1963580). Also: nearly all actives have a fitted effect of over 45% in size. A digest of the protocol: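 Viability is assessed in parallel with the p53 reporter read: HCT-116 p53RE-bla cells receive compounds plus rat microsomes and NADPH (0.5 mg/mL final apiece), incubate 16 h at 37 C, and then CellTiter-Glo luminescence is recorded.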

Test [10] can be described thus: p53 small molecule agonists, cell-based qHTS assay (AID 1963582; active = well fitted activation curve with a large enough effect in the signal ratio in the repeat runs, not every such curve was filed as active; the % refers to the signal ratio). The procedure, abridged:
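Quantitative HTS in p53RE-bla cells: after a 5 h settling period, compounds delivered in DMSO were left on cells for 16 h at 37 C, and reporter induction was measured as fluorescence following 2 h substrate loading.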

The target of test [11] is 5-hydroxytryptamine receptor 2A (Homo sapiens) (UniProt P28223). In words: 5-hydroxytryptamine receptor 2A (HTR2A) small molecule antagonists, cell-based qHTS assay (AID 1963586). Also: nearly all actives have a fitted effect of over 45% in size. A digest of the protocol: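 Antagonist-mode intracellular calcium assay: DOI (4 nM) added after 5 min compound pre-incubation at room temperature to dye-loaded HTR2A-CHO cells. Fluorescence followed for 3 min, sampled every second.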
Chain of 5-hydroxytryptamine receptor 2A (Homo sapiens) (P28223 whole entry, looked up): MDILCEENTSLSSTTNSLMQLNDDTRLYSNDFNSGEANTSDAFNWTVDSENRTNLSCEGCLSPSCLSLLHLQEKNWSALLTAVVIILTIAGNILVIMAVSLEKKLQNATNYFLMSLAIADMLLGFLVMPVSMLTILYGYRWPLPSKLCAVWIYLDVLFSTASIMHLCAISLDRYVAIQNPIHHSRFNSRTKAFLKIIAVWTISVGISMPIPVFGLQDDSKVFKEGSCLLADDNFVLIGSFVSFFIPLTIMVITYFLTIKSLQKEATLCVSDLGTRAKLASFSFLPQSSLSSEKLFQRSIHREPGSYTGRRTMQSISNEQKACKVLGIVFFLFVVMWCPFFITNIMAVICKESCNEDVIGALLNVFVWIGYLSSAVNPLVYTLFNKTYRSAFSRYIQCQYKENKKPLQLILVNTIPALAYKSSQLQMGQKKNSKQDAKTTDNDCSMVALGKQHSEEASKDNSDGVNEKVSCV

Test [12] addresses Muscarinic acetylcholine receptor M1 (Homo sapiens) (UniProt P11229). Nature of the test: Cholinergic receptor muscarinic 1 (CHRM1) small molecule antagonists, cell-based qHTS assay (AID 1963588). Also: nearly all actives have a fitted effect of over 40% in size. A digest of the protocol:
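CHRM1-CHO calcium-flux assay, antagonist mode. Cells were seeded 18 h, dye-loaded 1 h at 37 C and given compound for 5 min at RT, then acetylcholine was added at 50nM. FDSS fluorescence was read 3 min; 15 concentrations, three runs.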

The nature of test [13]: cAMP Responsive Elements (CRE) small molecule agonists, cell-based qHTS assay (AID 1963590). The procedure, abridged: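 Agonist mode qHTS in CRE-bla HEK 293T cells: compounds dosed from DMSO for 3 h at 37 C/5% CO2, followed by LiveBLAzer B/G FRET substrate for 2 h at room temperature.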
The nature of test [14]: cAMP Responsive Elements (CRE) small molecule antagonists, cell-based qHTS assay (AID 1963591; active = well fitted inhibition curve with a large enough effect in the signal ratio in the repeat runs, not every such curve was filed as active; the % refers to the signal ratio). The procedure, abridged:
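Antagonist mode: test compounds are co-incubated with the adenylyl cyclase activator NKH477 (0.25 uM final) on CRE-bla HEK293T cells for 3 h at 37 °C, followed by LiveBLAzer substrate loading.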

Test [15] has as its target Beta-2 adrenergic receptor (Homo sapiens) (UniProt P07550). Nature of the test: Adrenergic beta2 receptor (ADRB2) small molecule antagonists, cell-based qHTS assay (AID 1963592). Also: series mostly up to about 92 µM; nearly all actives have a fitted effect of over 50% in size. A digest of the protocol: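 Cells (CHO, stable ADRB2 overexpression) incubated 18-20hr at 37C; compounds added from DMSO; agonist mix (1nM isoproterenol, 100uM IBMX, 25uM Ro-20-1724) added; 0.5hr RT; d2-cAMP and anti-cAMP-cryptate added; 1hr RT; 665/615 nm read.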

The target of test [16] is D(2) dopamine receptor (Homo sapiens) (UniProt P14416). In words: Dopamine D2 receptor (DRD2) small molecule agonists, cell-based qHTS assay (AID 1963594). Also: nearly all actives have a fitted effect of over 35% in size. The procedure, abridged:
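HEK293 cells stably expressing human DRD2, pre-treated with PDE inhibitor Ro20-1724 (0.1 mM final) and compound 10 min at room temperature, then stimulated with NKH477 (200nM […]) for 30 min. cAMP read by HTRF (665/620 nm).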

Test [17] has the same target. In words: Dopamine D2 receptor (DRD2) small molecule antagonists, cell-based qHTS assay (AID 1963595; active = well fitted inhibition curve with a large enough effect in the signal ratio in the repeat runs, with a control signal flat; the % refers to the signal ratio). The procedure, abridged: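 Cells were plated and grown for 24 h at 37 °C. Ro20-1724 (0.1 mM final) went in first, then compound for 10 min. NKH477 (200 nM) with quinpirole (12 nM) followed for 30 min at RT, then HTRF detection reagents for 1 h.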
The target in test [18] is 5-hydroxytryptamine receptor 2A (Homo sapiens) (UniProt P28223). In words: 5-hydroxytryptamine receptor 2A (HTR2A) small molecule agonists, cell-based qHTS assay (AID 1963587). Also: nearly all actives have a fitted effect of over 30% in size. A digest of the protocol: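 CHO cells stably expressing human HTR2A, plated 18 h, loaded with calcium dye 1 h at 37 C. Agonist mode: compounds added and intracellular calcium fluorescence recorded kinetically for 2 min at 1 sec intervals.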

For test [19], the target named is Muscarinic acetylcholine receptor M1 (Homo sapiens) (UniProt P11229). Nature of the test: Cholinergic receptor muscarinic 1 (CHRM1) small molecule agonists, cell-based qHTS assay (AID 1963589). Also: nearly all actives have a fitted effect of over 35% in size. The procedure, abridged:
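Agonist-mode qHTS in CHO cells stably carrying human muscarinic M1. Intracellular calcium is tracked by fluorescence every second after compound transfer; each compound runs at 15 concentrations in three independent runs.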

Test [20] in a line: p53 small molecule agonists, cell-based qHTS assay: qHTS cell viability counter screen (AID 1963581). Also: nearly all actives have a fitted effect of over 45% in size. A digest of the protocol: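 Cells: HCT-116 with p53 response element-driven beta-lactamase. Treatment: 16 h, 37 C, compounds in DMSO. Read: CellTiter-Glo luminescence after 30 min RT.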

SMILES strings stand for the structures. Values without a mark were called inactive. Results filed as inconclusive are left out. Activity calls are given as the source filed them. Unless noted, calls follow the shape of the full dose curve.

Chain of Muscarinic acetylcholine receptor M1 (Homo sapiens) (P11229 whole entry, looked up): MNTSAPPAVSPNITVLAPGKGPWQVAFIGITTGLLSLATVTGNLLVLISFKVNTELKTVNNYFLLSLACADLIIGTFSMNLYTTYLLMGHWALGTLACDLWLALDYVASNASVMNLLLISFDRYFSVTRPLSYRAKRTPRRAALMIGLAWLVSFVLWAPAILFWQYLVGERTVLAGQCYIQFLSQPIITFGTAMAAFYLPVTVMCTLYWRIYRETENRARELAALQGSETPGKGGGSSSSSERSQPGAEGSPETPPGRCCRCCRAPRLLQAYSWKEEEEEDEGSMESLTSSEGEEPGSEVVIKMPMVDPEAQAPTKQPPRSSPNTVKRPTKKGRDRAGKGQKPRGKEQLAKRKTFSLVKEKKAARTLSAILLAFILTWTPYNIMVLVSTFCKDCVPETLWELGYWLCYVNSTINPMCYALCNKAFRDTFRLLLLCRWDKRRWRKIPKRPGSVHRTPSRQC
Chain of Gonadotropin-releasing hormone receptor (Homo sapiens) (P30968 whole entry, looked up): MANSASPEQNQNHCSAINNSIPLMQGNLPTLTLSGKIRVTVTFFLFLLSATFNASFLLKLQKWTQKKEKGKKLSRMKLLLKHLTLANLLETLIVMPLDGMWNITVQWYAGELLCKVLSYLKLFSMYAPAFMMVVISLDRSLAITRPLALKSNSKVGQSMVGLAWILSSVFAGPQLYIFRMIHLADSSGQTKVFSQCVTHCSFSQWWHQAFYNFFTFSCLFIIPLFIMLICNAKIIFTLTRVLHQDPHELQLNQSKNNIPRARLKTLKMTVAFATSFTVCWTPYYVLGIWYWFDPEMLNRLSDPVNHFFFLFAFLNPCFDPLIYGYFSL
Chain of D(2) dopamine receptor (Homo sapiens) (P14416 whole entry, looked up): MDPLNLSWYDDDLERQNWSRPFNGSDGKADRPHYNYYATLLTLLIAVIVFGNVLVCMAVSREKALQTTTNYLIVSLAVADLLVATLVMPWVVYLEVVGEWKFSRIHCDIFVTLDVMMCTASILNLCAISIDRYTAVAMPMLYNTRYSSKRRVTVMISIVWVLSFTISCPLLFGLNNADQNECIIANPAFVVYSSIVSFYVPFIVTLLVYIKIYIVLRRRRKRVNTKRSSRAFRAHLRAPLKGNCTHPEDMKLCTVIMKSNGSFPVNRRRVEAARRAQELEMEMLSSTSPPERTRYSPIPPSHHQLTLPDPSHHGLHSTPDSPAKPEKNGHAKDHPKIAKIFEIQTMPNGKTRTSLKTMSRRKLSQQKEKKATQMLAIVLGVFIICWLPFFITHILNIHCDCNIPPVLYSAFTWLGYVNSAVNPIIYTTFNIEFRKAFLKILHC
Chain of Beta-2 adrenergic receptor (Homo sapiens) (P07550 whole entry, looked up): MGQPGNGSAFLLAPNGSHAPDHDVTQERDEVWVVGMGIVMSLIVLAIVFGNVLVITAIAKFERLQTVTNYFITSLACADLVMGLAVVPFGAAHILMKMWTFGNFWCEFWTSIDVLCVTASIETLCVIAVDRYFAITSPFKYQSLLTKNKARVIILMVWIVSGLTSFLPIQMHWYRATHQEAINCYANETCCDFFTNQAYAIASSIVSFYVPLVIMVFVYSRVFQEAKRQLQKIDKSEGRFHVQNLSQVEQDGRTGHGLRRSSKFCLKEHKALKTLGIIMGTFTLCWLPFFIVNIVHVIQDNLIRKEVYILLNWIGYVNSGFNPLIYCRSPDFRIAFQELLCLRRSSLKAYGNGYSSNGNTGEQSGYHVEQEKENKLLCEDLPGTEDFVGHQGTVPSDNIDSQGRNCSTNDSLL

Take `CC(C)C(=O)Cl`: the Potency entry in [1], in test [2], in test [3], in test [4], in [5] and in [6] was “inactive” in each case. Moreover, the Potency entry in test [7], in test [8], in test [9], in [10], in test [11] and in test [12] was “inactive” throughout. Moreover, the Potency entry in test [13], in [14], in [15], in test [16] and in test [17] was “inactive” in each case.

As to `Nc1n[nH]c(N)n1`, the Potency result in test [1], in test [3], in [4], in [5], in test [6] and in test [7] was “inactive” in each case. Further, the Potency result in test [8], in [9], in test [10], in test [11], in [18] and in test [12] was “inactive” each time. Besides, the Potency result in [19], in [16] and in [17] was “inactive” throughout. In addition, the Potency in [2] is 27.8 µM (active).

With `COC1=CC(=O)O[C@@H](CCc2ccccc2)C1`, the Potency entry in [1], in test [2], in test [3], in [4], in test [5] and in test [6] was “inactive” throughout. Besides, the Potency entry in [7], in [8], in test [9], in test [20], in test [11] and in test [18] was “inactive” throughout. Besides, the Potency entry in test [19], in test [14], in test [15], in test [16] and in test [17] was “inactive” each time.

Take `CC(=O)CN(CC(C)=O)N=O`: the Potency result in test [1], in test [2], in [3], in [4], in test [5] and in test [6] was “inactive” throughout. The Potency entry in test [7], in [8], in [9], in test [10], in test [11] and in test [12] was “inactive” throughout. The Potency result in [19], in [13], in test [14], in test [15], in [16] and in test [17] was “inactive” each time.

Turning to `CCN(CC)CCOC(=O)C(O)(c1ccccc1)c1ccccc1`, the Potency result in [1], in [2], in test [3], in test [4], in [5] and in test [6] was “inactive” each time. The Potency entry in test [7], in test [8], in [9], in test [10], in [13] and in test [14] was “inactive” in each case. Further, the Potency result in [15], in [16] and in test [17] was “inactive” throughout.

As to `N#CNC#N`, the Potency entry in test [1], in [2], in test [3], in test [4], in test [5] and in test [6] was “inactive” in each case. The Potency result in [7], in test [8], in [9], in [10], in test [11] and in [18] was “inactive” in each case. Further, the Potency result in test [12], in test [19], in test [13], in [14], in test [16] and in [17] was “inactive” throughout.

For the molecule `CCCCOC(C)=O`, the Potency entry in test [1], in test [2], in [3], in test [4], in [5] and in test [6] was “inactive” in each case. In addition, the Potency entry in test [7], in test [8], in test [9], in test [10], in test [11] and in test [18] was “inactive” in each case. For the same molecule, the Potency entry in test [12], in test [19], in [13], in test [14], in test [15] and in [16] was “inactive” each time. Besides, the Potency result in test [17] was “inactive”.
